The list is a sample of the results.
aSyn 5UTR act: Activators working through SNCA 5'UTR binding (MLPCN); alpha-synuclein 5'UTR reporter, activators screen; activity score, % (tested at 7.5 µM), hits read low; actives 7.1% (n = 300,000); AID 1814; in the data active = activity score below about -60%
Active calls of the source: *.

SMILES	aSyn 5UTR act
CN(C)c1ccc(-c2noc(-c3ccccc3O)n2)cc1	71
COc1ccc(-c2nc3ccccc3n2OC(C)C(=O)O)cc1 (stereo not drawn)	-196*
COc1cccc2sc(N(CCCN(C)C)C(=O)c3ccc(S(=O)(=O)N4CCCc5ccccc54)cc3)nc12	64
CCOc1cc(CNc2ccc3c(c2)OCCO3)cc(Br)c1OCC	97
Cc1cc(C)nc(Nc2ccc(C(=O)O)cc2)n1	-157*
C=CCn1c(O)c(C=Nc2ccccc2)sc1=S	-107*
Cc1onc(-c2c(Cl)cccc2Cl)c1C(=O)N/N=C(\N)COc1ccc(Cl)cc1	89
Clc1ccc(-c2nc3ccccn3c2CN2CCCCC2)cc1	-101*
CC1CC2(C)Oc3ccccc3CC2C(C)C1CNCCCN(C)C (stereo not drawn)	106
N/C(=N\N=C\c1ccc([N+](=O)[O-])cc1)c1nonc1N	-154*
CC(C)c1c(O)cc(-c2ccncc2)n(-c2ccc(Cl)cc2)c1=O	37
COc1ccccc1-n1cc2ccc([N+](=O)[O-])cc2n1	-119*
Cn1ccsc1=NC(=O)c1ccc(Cl)cc1	-197*
CCOC(=O)c1cc2ccc3ccccc3c2s1	-169*
Cc1cc(C(=O)N/N=C/c2cccs2)n[nH]1	-83*
COc1cccc(CNc2ccc3c(c2)CCC3)c1	-167*
Nc1ccc(NC(=O)NC2CCCCC2)cc1[N+](=O)[O-]	-161*
Cc1ccc(S(=O)(=O)N/N=c2\oc3ccccc3cc2C(=O)Nc2cccc(C)c2)cc1	-85*
CC(C)(C)c1nnc(NC(=O)c2cccs2)s1	-143*
c1ccc2cc(-c3cc4ccccn4c3)ccc2c1	-98*
O=C(Nc1ccc2c(c1)OCCO2)c1ccc(Br)cc1	-78*
Cc1cc(C)c2nc(N3CCCC(C(=O)NCCCN4CCOCC4)C3)sc2c1 (stereo not drawn)	-77*
CC(NC(=O)c1noc2c1CCCCC2)c1ccccc1 (stereo not drawn)	-78*
N#Cc1ccc(/C=C(\C(=O)C(=O)O)c2ccc3ccccc3n2)cc1	-76*
CN(C)c1ccc(NC(=O)c2ccc3nc[nH]c3c2)cc1	-126*
SMILES	aSyn 5UTR act
CCc1ccc(-c2cn3nc(C)c(C)nc3n2)cc1	87
O=C(O)c1ccc2oc(SCC(=O)N3CCCCC3)nc2c1	-88*
Cc1ccc(-c2nc3ccccc3o2)cc1NC(=S)NC(=O)c1cc2ccccc2o1	-111*
COc1ccc(NC(=O)c2ccc(-c3csc(C)n3)cc2)cc1	-195*
CCOc1ccc2c(c1)C(C)=CC(C)(C)N2S(=O)(=O)c1ccc(NC(C)=O)cc1	70
O=C(Nc1nc2ccc(Cl)cc2s1)[C@@H]1CCCN1C(=O)c1cccs1	-92*
COc1ccccc1NC(=O)COc1ccccc1	-91*
Oc1ccc(N=Nc2ccc3c(c2)OCCO3)c2cccnc12	104
O=C(Nc1nccs1)c1cc([N+](=O)[O-])ccc1Cl	-68*
COc1ccccc1C(=O)Nc1nnc(CCc2ccccc2)s1	-213*
COc1ccc2c(c1)Cc1sc(NC(C)=O)nc1-2	-169*
N/C(=N\N=C\c1ccc(Br)o1)c1nonc1N	-116*
Cc1cccc2c1OCC/C2=N\NC(=O)COc1ccccc1	-86*
CCCN1CCN(CCCNC(=O)c2ccc3nc(N4CCC(C)CC4)sc3c2)CC1	-169*
COc1cccc(/C=N/NC(=O)c2ccoc2C)c1O	-71*
Cc1ccc(F)cc1NC(=O)CCc1c(C)nn(-c2ccc(N3CCCCC3)nn2)c1C	-82*
COC(=O)c1ccc2nc(NC(=O)C(C)(C)C)sc2c1	60
C#CCn1c(=NC(=O)c2ccc(Br)s2)sc2cccc(OC)c21	-113*
Cc1ccc2nc3sc(C(=O)NCc4ccco4)c(N)c3cc2c1	-127*
CC(=C/c1ccc(C(C)C)cc1)/C=N/NC(=O)CSc1ccccn1	-164*
CC(=O)Nc1nccc(-c2cc(-c3ccccc3)no2)n1	-180*
COc1ccc(CNCCC(c2ccc(OC(C)C)cc2)c2ccccc2OC)cc1 (stereo not drawn)	134
Fc1ccc(Cn2ccc(-c3cnc(-c4ccccc4)s3)n2)cc1	-140*
O=C(NC1CC1)c1sc2cc(Cl)ccc2c1Cl	-97*
O=C(COc1ccccc1)n1nc(-c2ccc(Cl)cc2)nc1NCc1ccco1	-132*
SMILES	aSyn 5UTR act
CCN(CC)S(=O)(=O)c1ccc(NC(=O)c2ccccn2)cc1	-120*
CCc1ccc(C(=O)NNc2ccccc2F)cc1	-83*
c1ccc(Nc2ncnc3c2oc2ccccc23)cc1	-139*
COCCNC(=O)c1cc(-c2ccc(Cl)c(Cl)c2)on1	-78*
Cc1ccc(NC(=O)CCc2c(C)nn(-c3ccc(N4CCCCC4)nn3)c2C)cc1F	-85*
COCC(=O)Nc1c(C(=O)Nc2ccccc2OC)oc2ccccc12	-147*
Cc1ccc(/C=C/c2nc3ccccc3c(=O)[nH]2)cc1	68
COc1ccc(NC(=O)c2ccc(OC(F)F)cc2)cc1Cl	-167*
COc1cc(Br)cc(/C=N/NC(=O)Cc2ccc(C(F)(F)F)cc2[N+](=O)[O-])c1O	68
